Data reported in PubChem BioAssay (NCATS).
Inconclusive results are not listed. Entries that show only a call come without a potency. Activity calls are given as the source filed them. The call rests on the fitted dose curve; in most records, active means well fitted curve in the direction sought with a large enough effect; inconclusive means small, poorly fitted or top-dose-only effect, or another doubt; inactive means no such curve, though single readings can be large; an effect the other way counts as inactive or inconclusive.

Columns and labels:
[1] = qHTS for compounds that reverse cellular toxicity of Amyloid beta (A-beta) peptide in yeast: LOPAC Validation Assay (AID 720559)
In short: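 Activity is expressed relative to DMSO and an equimolar ferric chloride/clioquinol mix. Compounds were pinned into medium with A-beta-expressing yeast, grown 48 hr at 30 C, then read by absorbance at 600 nm.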

[2] = qHTS for Activators of Parkin Expression: LOPAC Validation Assay (NLuc Reporter) (AID 720572)
In short: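 Neuronal cells with a Parkin promoter-driven FLuc/NLuc coincidence reporter were treated 24 h at 37 C in 7-point dose response (LOPAC). NLuc luminescence read after FLuc; signals normalized to DMSO and positive control (100%).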

[3] = qHTS for Activators of Parkin Expression: LOPAC Validation Assay (FLuc Reporter) (AID 720573)
In short: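 A neuronal cell line harbouring FLuc and NLuc reporters behind the Parkin promoter was exposed to compounds for 24 h. Firefly luciferase signal, measured after 10 min with detection reagent, was scaled to DMSO and positive-control wells.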

Structure (SMILES)	outcome [1]	Potency [2]	Potency [3]
CCN(CC)CCOC(=O)c1cc(Cl)c(N)cc1OC	inactive	inactive	inactive
CC(C)NC[C@H](O)COc1cccc2ccccc12	inactive	inactive	
C=CCN1CCc2c(cc(O)c(O)c2Cl)C(c2ccccc2)C1 (centres undefined)	inactive	inactive	inactive
O=C(O)c1ccccc1Nc1cccc(OCc2ccc3ccccc3n2)c1	inactive	inactive	inactive
CCCN(CCc1ccccc1)C1CCc2c(O)cccc2C1 (centres undefined)	inactive	inactive	
Cc1ccccc1/C=C/C1=NCCN1	inactive	inactive	
O=C(O)Cc1c[nH]c2ccc(O)cc12	inactive	inactive	inactive
O=C1Nc2ccc(I)cc2/C1=C/c1cc(Br)c(O)c(Br)c1	inactive	inactive	inactive
COC(=O)C(C)(N)Cc1ccc(O)cc1 (centres undefined)	inactive	inactive	inactive
C#CC(N)CCC(=O)O (centres undefined)	inactive	inactive	inactive
O=c1onc2n1-c1cc(Br)ccc1OC2	inactive	inactive	inactive
CCCn1c(=O)c2[nH]c(-c3ccc(S(=O)(=O)O)cc3)nc2n(CCC)c1=O	inactive	inactive	inactive
Nc1nc2c(cnn2CCc2ccccc2)c2nc(-c3ccco3)nn12	inactive	inactive	
CCCCCCC(=O)OC1CC(C)(C)NC(C)(C)C1	inactive	inactive	inactive
NC(N)=NC(N)=Nc1cccc(Cl)c1	inactive	inactive	
NC(=O)CNCCC(c1ccccc1)c1ccccc1	inactive	inactive	inactive
COC(=O)C1=C(C)NC(C)=C([N+](=O)[O-])C1c1ccccc1C(F)(F)F (centres undefined)	inactive		
